The whole screen tested about 46,000 compounds, of which about 60 (0.1%) were called active. Not shown: some 3% with an inconclusive outcome. Calls follow the shape of the dose curve; as a rule, active = well fitted inhibition curve with a large enough effect; inconclusive = small, poorly fitted or top-dose-only effect; inactive = no such curve, though single readings can be large or run the other way. Only a selection was taken, and actives are over-represented in it overall.
assay: Primary qHTS assay for Inhibitors of ovarian cancer metastasis using an organotypic tumor microenvironment (TME) model.; also: nearly all actives have a fitted effect of over 65% in size;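 as to Potency: count of GFP cancer cells still attached after washing and fixation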; conditions: SKOV3ip1-GFP adhesion/invasion on 3D omental model, fluorescence; series mostly up to 45.8 µM; activity change, negative = inhibition: at the top concentration
Text: PI: Ernst Lengyel MD., Ph.D. Department of Obstetrics and Gynecology, Section of Gynecologic Oncology University of Chicago Medicine, Chicago, Illinois. The tumor microenvironment (TME) is a key determinant of metastatic efficiency. We performed a quantitative high-throughput screen (qHTS) of diverse medicinal chemistry tractable scaffolds (44,420 compounds) and pharmacologically active small molecules (386 compounds) using a layered organotypic, robust assay representing the ovarian cancer metastatic TME. This 3D model contains primary human mesothelial cells, fibroblasts, and extracellular matrix, to which fluorescently labeled ovarian cancer cells are added. Initially, 100 compounds inhibiting ovarian cancer adhesion/invasion to the 3D model in a dose-dependent manner were identified. Of those, eight compounds were confirmed active in five high-grade serous ovarian cancer cell lines and were further validated in secondary in vitro and in vivo biological assays. […] Specifically, NCGC00117362 and PP-121 inhibited ovarian cancer adhesion, invasion, and proliferation, whereas milciclib inhibited ovarian cancer invasion and proliferation. […] To evaluate the clinical potential of NCGC00117362, structure - activity relationship studies were performed. […] The three compounds identified have promise as therapeutics for prevention and treatment of ovarian cancer metastasis.
PROTOCOL TABLE (as described by Inglese J, Shamu CE and Guy RK. 2007) SEQUENCE No. (e.g., 1, 2, 3, etc.); […] (e.g., Cells, Incubation, Reagent, etc.); VALUE; DESCRIPTION. 1; Cells; 4 uL; primary human omental fibroblast, black, clear bottom, low base, 1536-well Aurora assay plate. 2; Incubation; 48 hr; 37C. 3; Cells; 3 uL; 1,200 SKOV3ip1-GFP cells. 4; Compounds; 23nL; acoustic dispenser. 5; Incubation; 2 hr; room temperature. 6; Incubation; 16 hr; 37C. 7; Wash; 5 uL; 1x PBS. 8; Fixing; 5 uL; 4% paraformaldehyde (PFA). 9; Incubation; 15 min; room temperature 10; Wash, 5 uL; 1x PBS. 11; Detection; Fluorescence, excitation filter 488 nm, emission filter 509 nm. NOTES (numbers refer to Sequence numbers above) 1. For the 1,536-well format, 40 primary human omental fibroblasts and 400 mesothelial cells were seeded with 0.02 µg fibronectin and 0.02 µg collagen type I in 4 µL of growth media (2.3 mm2; Supplementary Fig. S1A). 2. Assay plates were incubated for 48 hours at 37 C. 3. After incubation, 1,200 SKOV3ip1-GFP were seeded in 3 µL of serum-free media (growth media minus FBS) on top of primary human omental cells. 4. Compounds or controls were added to each well immediately after the addition of the cancer cells. Compounds were screened in four doses (0.36-46 µmol/L), and the plates contained the positive control (Tomatine) in eight doses (0.035-75 µmol/L) and DMSO (equal volume controls) 5 - 6. The plates were incubated at room temperature for 2 hours and then at 37 degrees C for 16 hours. 7 - 10. Following incubation, the media were aspirated and each well washed with PBS (5 µL) and then fixed with 4% paraformaldehyde (PFA; 5 µL). After 15 minutes, the PFA solution was aspirated, PBS (5 µL) was added. 11. The number of GFP-labeled cells analyzed using a fluorescent cytometer TTP LabTech Acumen eX3 using 488 nm excitation filter and 509 nm emission filter. Data was normalized to the DMSO treated for negative and Tomatine treated wells for positive control. REFERENCES: Inglese J, Shamu CE and Guy RK, Reporting data from high throughput screening of small molecule libraries, Nature Chemical Biology, 2007, 3(8): 438-441. doi.org/10.1038/nchembio0807-438. Yasgar A, Shinn P, Jadhav A, Auld DS, Michael S, Zheng W, Austin CP, Inglese J and Simeonov A, Compound Management for Quantitative High-Throughput Screening. J. Assoc. Lab. Auto., 2008, 13: 79-89. doi: 10.1016/j.jala.2007.12.004.
Potency is read from the fitted curve at half-maximal effect.

Row | Structure (SMILES) | activity change, negative = inhibition | outcome | Potency
1 | CCC(=O)Nc1ccccc1-c1nc2ccccc2n(CC(=O)Nc2ccc(C)c(C)c2)c1=O | 2.4% (inactive) |  | 
2 | Cc1ccc2cccc(NC(=O)c3cccc4ccccc34)c2n1 | -4.99% (inactive) |  | 
3 | CC(C)(C)C1CCc2c(sc(NC(=O)c3ccccc3F)c2C(=O)N2CCCCC2)C1 (configuration not stated) | 6.61% (inactive) |  | 
4 | CCOC(=O)N1CCN([N+]([O-])=NOc2ccc([N+](=O)[O-])cc2[N+](=O)[O-])CC1 | -4.51% (inactive) |  | 
5 | COc1cc(Cl)c(NC(=O)C(NS(=O)(=O)c2cccs2)C(C)C)c(OC)c1 (configuration not stated) | 6.82% (inactive) |  | 
6 | Cc1n[nH]c(C)c1S(=O)(=O)N1CCCC(C(=O)Nc2ccc(Br)cc2)C1 (configuration not stated) | 6.06% (inactive) |  | 
7 | CCOc1ccccc1NC(=O)Cn1c(=O)n(-c2cccc(C)c2)c(=O)c2c1c1cc(OC)ccc1n2C |  | inactive | 
8 | O=C(NCCC1=CCCCC1)c1ccc2c(c1)N(Cc1ccccc1F)C(=O)c1ccccc1S2(=O)=O | -1.06% (inactive) |  | 
9 | Cn1c(=O)c2c(n3c4ccccc4nc13)NC(=O)CC2c1cccc(Cl)c1 (configuration not stated) | -3.87% (inactive) |  | 
10 | Cn1ccc2cc(S(=O)(=O)N3CCCC(C(=O)NCc4ccccc4F)C3)ccc21 (configuration not stated) |  | inactive | 
11 | CN1CCN(C2(CNC(=O)COc3ccc(C(C)(C)C)cc3)CCCCC2)CC1 |  | inactive | 
12 | O=C(CCSCc1cccc(F)c1)NCc1ccccc1 |  | inactive | 
13 | Cc1cccc(S(=O)(=O)c2cn(Cc3ccccc3)c3cc(N4CCOCC4)c(F)cc3c2=O)c1 |  | inactive | 
14 | Cc1ccc(C(=O)Nc2ccccc2F)cc1S(=O)(=O)N1CCOCC1 | -6.33% (inactive) |  | 
15 | Cc1cc2nc(NC(=O)c3ccc(S(=O)(=O)N4CCOCC4)cc3)sc2cc1C | -13.4% (inactive) |  | 
16 | CCN1CCN(c2ncnc3c2cnn3-c2ccc(C)c(C)c2)CC1 | -2.4% (inactive) |  | 
17 | CNc1ccc(-c2nc(-c3ccco3)no2)cc1[N+](=O)[O-] | -0.24% (inactive) |  | 
18 | CC(=O)c1ccc(N2CCN(c3nc4c(S(=O)(=O)c5ccccc5)nnn4c4ccc(Cl)cc34)CC2)cc1 | -7.59% (inactive) |  | 
19 | O=C(CC1Oc2ccc(Cl)cc2NC1=O)NCc1ccccc1 (configuration not stated) | -7.3% (inactive) |  | 

Row | Structure (SMILES) | activity change, negative = inhibition | outcome | Potency
20 | COc1cc(C=CC(=O)O)ccc1O | 0.771% (inactive) |  | 
21 | Cc1ccc(-n2ncc3c(NCCCn4ccnc4)ncnc32)cc1Cl | -4.11% (inactive) |  | 
22 | CSc1ccc(NC(=O)Cn2nnnc2-c2ccccc2F)cc1 | -8.04% (inactive) |  | 
23 | O=C(Cn1nc(C(F)(F)F)c2c1CCCC2)Nc1ccc(Cl)cc1 | 1.23% (inactive) |  | 
24 | CCCCOc1ccc(NC(=O)c2cc3c(n(-c4ccc(Cl)cc4)c2=O)CCCC3=O)cc1 | 0.925% (inactive) |  | 
25 | COc1ccccc1CNC(=O)CS(=O)(=O)c1cccc2nsnc12 | -9.2% (inactive) |  | 
26 | Cc1ccc2c(=O)c(C(=O)c3ccc(F)cc3)cn(CC(=O)NC3CCCCC3)c2n1 | 6.33% (inactive) |  | 
27 | COc1ccc2c(CNCCc3ccccc3C)c(C(=O)O)n(Cc3ccccc3C)c2c1 | 1.4% (inactive) |  | 
28 | COc1ccc(C2(Nc3cccc(F)c3)C(=O)c3ccccc3C2=O)cc1 |  | inactive | 
29 | CCOC(=O)c1cc2c(=O)n3ccccc3nc2n(Cc2ccco2)c1=NC(=O)c1ccc(F)cc1 | 15.7% (inactive) |  | 
30 | Cc1nc2c(-c3ccccc3)c(C)nn2c(C)c1CCC(=O)NCCc1ccccc1 | 5.93% (inactive) |  | 
31 | Cc1cccc(N(C)C(=O)c2cc(S(=O)(=O)N3CCCCC3)c[nH]2)c1 | 5.29% (inactive) |  | 
32 | COc1ccc(-c2cn3c(n2)sc2cc(C(=O)Nc4ccc(F)cc4)ccc23)cc1 | 5.93% (inactive) |  | 
33 | Cc1c(Cl)cccc1NC(=O)C1CCCN(c2ncnc3onc(C)c23)C1 (configuration not stated) | -1.22% (inactive) |  | 
34 | COc1ccc(C(=O)CSc2c(C(C)C)cnc3c2c(=O)n(C)c(=O)n3C)cc1 | 2.29% (inactive) |  | 
35 | CC1=C(C(=O)OCc2ccc(C)cc2)C(c2ccccc2Cl)CC(=O)N1 (configuration not stated) |  | inactive | 
36 | COc1ccc(-c2[nH]c3c(c2-c2c(-n4cccc4)n(C)c(=O)n(C)c2=O)c(=O)n(C)c(=O)n3C)cc1 | 6.37% (inactive) |  | 
37 | CCCCN(C)S(=O)(=O)c1ccc(C(=O)Nc2sc3c(c2C(N)=O)CC(C)(C)NC3(C)C)cc1 | -2.75% (inactive) |  | 
38 | CCN1CCN(c2cc(C)c3cc(NC(=O)c4cc(Cl)ccc4OC)ccc3n2)CC1 |  |  | 3.55 µM (active)

Row | Structure (SMILES) | activity change, negative = inhibition | outcome | Potency
39 | CCCS(=O)(=O)c1ncc(Cl)c(C(=O)Nc2scc(-c3ccccc3)c2C(=O)OCC)n1 | 3.76% (inactive) |  | 
40 | CC(NC(=O)c1cc2c(=O)n3ccccc3nc2n(C(C)C)c1=N)c1ccccc1 (configuration not stated) | -15.9% (inactive) |  | 
41 | Cc1ccc(-n2c(SCC(=O)Nc3cccc(F)c3)nc3c(oc4ccccc43)c2=O)cc1C |  | inactive | 
42 | O=C(NCCc1ccccc1)c1ccc2c(c1)N(Cc1ccc(F)cc1)C(=O)c1ccccc1S2(=O)=O | 6.62% (inactive) |  | 
43 | CCc1ccc(S(=O)(=O)c2nnn3c2nc(NCc2ccccc2OC)c2cc(Cl)ccc23)cc1 | 0.872% (inactive) |  | 
44 | CC(C)c1ccc(Cn2c(COc3ccccc3)nc3ccccc32)cc1 | -0.836% (inactive) |  | 
45 | COc1ccccc1-c1nnc(SCC(N)=O)o1 | -1.31% (inactive) |  | 
46 | COc1ccc(-c2nc(CN3CCC(C(=O)NCCN(CC(C)C)CC(C)C)CC3)c(C)o2)cc1OC | 3.13% (inactive) |  | 
47 | COc1ccc(CCNC(=O)CCCCn2c(=O)c3ccccc3n(Cc3ccccc3C)c2=O)cc1OC | 9.65% (inactive) |  | 
48 | COc1ccc(NC(C)=O)cc1NC(=O)CN1CCN(c2ccc(F)cc2)CC1 |  | inactive | 
49 | COc1ccc2oc(=O)c(-c3cn4c(n3)sc3cc(OC)ccc34)cc2c1 |  | inactive | 
50 | O=c1c(NCc2cccs2)nccn1-c1ccccc1 | 3.18% (inactive) |  | 
51 | CCOC(=O)N1CCc2c(sc3c2C(=O)NC(c2ccccc2F)N3)C1 (configuration not stated) | -21.5% (inactive) |  | 
52 | O=C(Cn1nc(Cc2cccnc2)c2ccccc2c1=O)N1CCN(c2ccccc2F)CC1 | -1.53% (inactive) |  | 
53 | Cc1ccc(C(=O)Nc2cc3c(cc2N2CCCC2)n(C)c(=O)c(=O)n3C)cc1 |  | inactive | 
54 | CCc1ccc(C=C2SC(=S)NC2=O)cc1 | -4.26% (inactive) |  | 
55 | Cc1ccc(NC(=O)c2oc3ccc(S(=O)(=O)N4CCCCC4)cc3c2C)cc1Cl | -11.1% (inactive) |  | 
56 | CCOC(=O)c1ccccc1NC(=O)c1sc2nc(-c3ccc(F)cc3)cn2c1C | 12% (inactive) |  | 
57 | CCOc1ccc(-c2nonc2NC(=O)c2oc3ccc(C)cc3c2C)cc1OCC | -20.8% (inactive) |  | 

Reference: PubChem BioAssay AID1963576 (National Center for Advancing Translational Sciences (NCATS), 2024)
